Measurements taken from PubChem BioAssay (NCI).
This is part of a sample that, as a whole, favours compounds with a hit. Of some 83,000 tested, about 20% had one in any assay.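 Note: values are percent growth. 100 is the growth of untreated cells, values between 100 and 0 indicate rising inhibition; between -100 and 0 indicates cell death.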 Values without a mark were called inactive. Active and inactive are the calls of the source. How the source made its calls: active means growth percent below 10; inactive means the rest.

Columns and labels:
Test in all cases: NCI-60 one-dose screen, 48 h (100 = growth as untreated, 0 = no growth, -100 = all killed)
Conditions in all cases: 10 µM unless noted
[1] = tested on: SK-MEL-2 melanoma
[2] = tested on: EKVX NSCLC
[3] = tested on: SN12C renal
[4] = tested on: UO-31 renal
[5] = tested on: TK-10 renal
[6] = tested on: ACHN renal
[7] = tested on: CAKI-1 renal
[8] = tested on: A498 renal
[9] = tested on: CCRF-CEM leukemia
[10] = tested on: MOLT-4 leukemia
[11] = tested on: SR leukemia
[12] = tested on: RPMI-8226 leukemia
[13] = tested on: OVCAR-5 ovarian
[14] = tested on: SK-OV-3 ovarian
[15] = tested on: IGROV1 ovarian
[16] = tested on: OVCAR-3 ovarian
[17] = tested on: HS 578T breast
[18] = tested on: NCI/ADR-RES ovarian
[19] = tested on: OVCAR-8 ovarian
[20] = tested on: OVCAR-4 ovarian

Row | Compound | growth [1] | growth [2] | growth [3] | growth [4] | growth [5] | growth [6] | growth [7] | growth [8] | growth [9] | growth [10] | growth [11] | growth [12] | growth [13] | growth [14] | growth [15] | growth [16] | growth [17] | growth [18] | growth [19] | growth [20]
1 | O=C(Nc1ccc(OS(=O)(=O)c2ccc(F)cc2)cc1)c1ccc(Cl)cc1 | 90.6% | 101% | 95.7% | 92.5% | 95.6% | 103% | 105% | 82.9% | 98.7% | 89.1% | 91.4% | 94.2% | 102% | 105% | 95.7% | 102% | 104% | 93.1% | – | –
2 | COc1ccc(N)c(N)c1 | 121% | 105% | 100% | 75.3% | 113% | 97.3% | 94.4% | 95.1% | 83.1% | 96.2% | 121% | – | 110% | 96.9% | 107% | 125% | 110% | – | 108% | 103%
3 | COc1cc2cc(Oc3ccc(NC(=O)Nc4ccc(Cl)c(C(F)(F)F)c4)cc3)c(C)nc2cc1OCCN1CCOCC1 | 31.4% | 17.2% | 10.1% | 28.2% | 42.8% | 10% | 18.7% | 41.5% | 10.4% | -4.07% (active) | -1.99% (active) | – | 55.6% | 31% | 34.7% | 16.5% | 72.6% | 11.4% | 13.4% | 31.6%
4 | Cc1nn(-c2ccccc2)c2c1N=c1s/c(=C\c3ccc(C(F)(F)F)cc3)c(=O)n1CN2 | 47.1% | 59.3% | 71.4% | 43.4% | 80% | 59.8% | 59.9% | 63.5% | 38.3% | 98.8% | 97.9% | 16.2% | 93.4% | 91.5% | 68.3% | 138% | 96.9% | 40.4% | – | 51.2%
5 | Nc1ccc(Sc2ccc([N+](=O)[O-])c3nonc23)cc1 | 96.1% | 92.5% | 93.7% | 65.6% | 111% | 23% | 103% | 80.2% | 27.7% | 26.8% | 7.97% (active) | 79.9% | 108% | 96.8% | 97% | 78% | 102% | 98.8% | – | 97.8%
6 | COc1cc(C(=O)N2N=C(c3ccc(S(C)(=O)=O)cc3)CC2c2ccco2)cc(OC)c1OC (stereo unspecified) | 59.1% | 86% | 92.5% | 18.6% | 106% | 48.5% | 43.7% | 76.7% | 42% | 41.5% | 8.01% (active) | 44.6% | 89.5% | 84.3% | -2.69% (active) | 5% (active) | 74.9% | 63.1% | – | 84.1%
7 | Nc1nc2ccccc2c2c(=O)c3cc(F)ccc3sc12 | 110% | 91.5% | 101% | 91.3% | 110% | 101% | 107% | 89.7% | 105% | 101% | 101% | – | 102% | 108% | 103% | 113% | 101% | 97.5% | 106% | 101%
8 | COc1ccn2c(C(C)=O)cc(C(=O)c3ccc4c(c3)Sc3ccccc3N4)c2c1 | 27.3% | 37.6% | 25.3% | 28.3% | 29.6% | 20.7% | 15.9% | -17.8% (active) | 8.15% (active) | 13.1% | 5.07% (active) | 11.1% | 36.9% | 18.8% | 34.9% | -47.8% (active) | 41.9% | 12.7% | – | 50.2%
9 | O=C1CCC(C(=O)NCCNCCNC(=O)C2CCC(=O)N2)N1 (stereo unspecified) | 99.8% | 100% | 96.9% | 96.5% | 100% | 112% | 98.8% | 89.9% | 88.7% | 97.2% | 103% | 95.8% | 112% | 98% | 110% | 106% | 94.1% | 105% | – | 109%
10 | COc1ccc(-c2[nH]c3ccc(OC)cc3c2/C=C(\C#N)S(=O)(=O)c2ccccc2)cc1 | 82.6% | 36.8% | 44.4% | 42.2% | 45.7% | 41.4% | 74.5% | -5.52% (active) | 2.56% (active) | 17.6% | 28.1% | – | 63.3% | 31.9% | 48.6% | -1.23% (active) | 13.4% | 14.3% | 42.2% | -20.8% (active)
11 | C=C1C(=O)O[C@H]2[C@H]1CC/C(COC(=O)C(C)c1ccc(CC(C)C)cc1)=C\CC[C@@]1(C)O[C@@H]21 (stereo partly specified) | 36.7% | 46.2% | 35.2% | -87.6% (active) | 62% | -94.6% (active) | 79.1% | 92.7% | 4.97% (active) | -3.37% (active) | -1.31% (active) | -23% (active) | 74.1% | 102% | -69% (active) | 1.75% (active) | -4.39% (active) | 14.6% | – | –
12 | NC(=O)C1(Nc2ccc(Br)cc2)CCCC1 | 101% | 92% | 102% | 86.3% | 104% | 101% | 103% | 99.8% | 99.8% | 99% | 84.3% | – | 96.7% | 103% | 108% | 113% | 111% | 111% | 102% | 115%
13 | COc1cccc2c(=O)c3c(sc12)c(N1CCNCC1)nc1ccccc13 | 112% | 95.6% | 64.3% | 47.2% | 90.7% | 53.1% | 45.8% | 61.8% | 13.8% | -13.3% (active) | -33.9% (active) | – | 94.9% | 83% | 63.3% | -43.8% (active) | 89.5% | 73.2% | 53.2% | -41.4% (active)
14 | O=C(/C=C/c1cccc2ccccc12)c1ccc(NC(=O)c2ccccc2CN2C(=O)c3ccccc3C2=O)cc1 | 95.5% | 81.4% | 80.3% | 50.7% | 100% | 73% | 37.9% | 88.5% | 39.7% | 51.2% | 23.5% | – | 96.6% | 82.3% | 79.1% | 34.7% | 66.2% | 61% | 75.4% | 58.7%
15 | COc1ccc(/C=C(/C#N)n2nnc3cccc(F)c32)cc1 | -10.4% (active) | 36.8% | 28.9% | 26.2% | 46.5% | 31.5% | 22.8% | -7.93% (active) | 21.3% | 13.8% | 7.75% (active) | – | 19.7% | 29% | 34.4% | -18.6% (active) | -16.4% (active) | -29.6% (active) | 10.7% | 29.9%
16 | CC([C@H]1CCC2C3CCC4C[C@@H](NC=O)CC[C@]4(C)C3CC[C@@]21C)N(C)C (stereo partly specified) | -7.03% (active) | 29% | 19.9% | 0.264% (active) | 49.1% | 6.15% (active) | -10.1% (active) | 29.1% | -21.6% (active) | -49.9% (active) | -38.7% (active) | – | 67.8% | 42.5% | 25.6% | -34.3% (active) | -2.92% (active) | 27.1% | 41.1% | -18.6% (active)
